# From the supplement of paper PMC10338343
# ± gives the standard deviation.
# Test system: MILI (PIWIL2) piRISC loaded with L1MC piRNA (26 nt)
# Test: pre-steady-state target cleavage rate (min^-1); guide: L1MC piRNA 5'p-UAACUAAAUACUAUGCAAGCUGUAGG; MIWI and MILI are mouse PIWI proteins and EfPiwi is from a freshwater sponge; tags in brackets are library labels; higher = faster piRNA-guided slicing of the target
# Conditions: auxiliary factor: 500 nM mouse GTSF1
# Protocol: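 Cleave-'n-Seq: a library of target RNAs (target site embedded in constant flanks, ACAGCATTCCGCGTTAGTGATATCCG... 5' flank; DNA-blocked outside the site) at 0.1 nM was incubated with 1 nM active mouse MILI or MIWI piRISC (synthetic 5'-monophosphorylated piRNA guide) with or without 500 nM mouse GTSF1 at 33 °C for 1 min to 16 h. Uncleaved targets were sequenced and normalised to non-target controls, and the pooled three trials were fitted to a burst-and-steady-state model to give the pre-steady-state cleavage rate (min^-1; k3 is constrained to at most 1e-4). Sequence is the target site only; target names encode pairing extent (gX:gY) and contiguous / 1-mismatch / 2-mismatch / bulge geometry. Fits with R² ≤ 0 are excluded.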
row,Sequence,pre-steady-state target cleavage rate
1,UCCUCCUAGAGCUUGCAUAGUAUUUAGUUA,0.232 ± 0.019
2,UCCUCCUACAUGCUUGCAUAGUAUUUAGUUA,0.149 ± 0.018
3,UCCUGCUACAGCUGGCAUAGUAUUUAGUUA,0.293 ± 0.019
4,UCCUGCUACGAGCUUGCAUAGUAUUUAGUUA,0.217 ± 0.026
5,UCCUCCUACAGCUUGGUUAGUAUUUAGUAA,0.204 ± 0.022
6,UCCUGGAACAGCUUGCAUAGUUAUUAGUUA,0.0369 ± 0.0099
7,UCCUGGAUGUGCUAGCAUAGUAUUUAGUUA,0.125 ± 0.013
8,UCCUGGAUCAGCUUGCCUAGUAUUUAGUUA,0.234 ± 0.015
9,UCCUGGAUGUCGAAGCAUAGUAUUUAGUUA [g2:g16:cont:t1A],0.0359 ± 0.0067
10,UCCUGGUACUGGUUGCAUAGUAUUUAGUUA,0.162 ± 0.042
11,UCCUGGAUGAGCUUGCAUACUAUUAAGUUA,0.00607 ± 0.0038
12,UCCUGGAUGUACUUGCAUAGUAUUUAGUUA,0.0966 ± 0.016
13,UCCUGCAUCAGCUUGCAUAGUAUUUACAAA,0.126 ± 0.025
14,UCCUGGUACAGCUAGCAUACUAUUUAGUUA,0.126 ± 0.026
15,UCCUGGUUCAGCUUGCAUAGUAUUUAGUAA,0.144 ± 0.028
16,UCCUCCUACAGGUAGCAUAGUAUUUAGUUA,0.273 ± 0.013
17,UCCUGGAUGUCGAUGCAUAGUAUUUAGUAUA,0.0977 ± 0.016
18,UCCUGGAUGUGCUUGCAUAGUAUUUUGUUA,0.0696 ± 0.019
19,UCCUGGAACUGCUUGCAUAGUAUUAAGUUA,0.173 ± 0.022
20,UCCUGGAUGUGCUUGCAUAGUACUUUAGUUA,0.0231 ± 0.0092
21,UCCUGGUCACAGCUUGCAUAGUAUUUAGUUA,0.239 ± 0.018
22,UCCUGGAACAGCUAGCAUAGUAAUUAGUUA,0.155 ± 0.018

# Same assay, conditions: auxiliary factor: none (no GTSF1)
row,Sequence,pre-steady-state target cleavage rate
1,UCCUCCUAGAGCUUGCAUAGUAUUUAGUUA,0.00656 ± 0.0021
2,UCCUCCUACAUGCUUGCAUAGUAUUUAGUUA,0.0058 ± 0.002
3,UCCUGCUACAGCUGGCAUAGUAUUUAGUUA,0.00759 ± 0.0024
4,UCCUGCUACGAGCUUGCAUAGUAUUUAGUUA,0.00594 ± 0.0032
5,UCCUCCUACAGCUUGGUUAGUAUUUAGUAA,0.00554 ± 0.0017
6,UCCUGGAUGUGCUAGCAUAGUAUUUAGUUA,0.00747 ± 0.0023
7,UCCUGGAUCAGCUUGCCUAGUAUUUAGUUA,0.00686 ± 0.0022
8,UCCUGGAUGUCGAAGCAUAGUAUUUAGUUA [g2:g16:cont:t1A],0.00487 ± 0.0016
9,UCCUGGUACUGGUUGCAUAGUAUUUAGUUA,0.0125 ± 0.0045
10,UCCUGGAUGUACUUGCAUAGUAUUUAGUUA,0.0107 ± 0.0025
11,UCCUGGUACAGCUAGCAUACUAUUUAGUUA,0.00435 ± 0.0028
12,UCCUGGUUCAGCUUGCAUAGUAUUUAGUAA,0.00573 ± 0.0029
13,UCCUCCUACAGGUAGCAUAGUAUUUAGUUA,0.00904 ± 0.0021
14,UCCUGGAUGUCGAUGCAUAGUAUUUAGUAUA,0.00504 ± 0.0027
15,UCCUGGAUGUGCUUGCAUAGUAUUUUGUUA,0.00381 ± 0.0032
16,UCCUGGAACUGCUUGCAUAGUAUUAAGUUA,0.00346 ± 0.0024
17,UCCUGGAUGUGCUUGCAUAGUACUUUAGUUA,0.00627 ± 0.0028
18,UCCUGGUCACAGCUUGCAUAGUAUUUAGUUA,0.0126 ± 0.0051
19,UCCUGGAACAGCUAGCAUAGUAAUUAGUUA,0.00801 ± 0.0026
